We go through five molecules from ChEMBL document CHEMBL1961873, “Compounds: GSK PKIS; Assays: Nanosyn kinase panel” (2012).

Test [1] concerns the target Mast/stem cell growth factor receptor Kit (Homo sapiens) (UniProt P10721). Particulars: at 1 µM.
Test [2] deals with Mast/stem cell growth factor receptor Kit (Homo sapiens), P10721 [D816V]. Particulars: at 0.1 µM.
Test [3] has the same test system. Conditions: at 1 µM.
For test [4], the system named is Mast/stem cell growth factor receptor Kit (Homo sapiens), P10721 [T670I]. Particulars: at 0.1 µM.
Mast/stem cell growth factor receptor Kit (Homo sapiens), P10721 [T670I], sequence (P10721 whole entry T670I): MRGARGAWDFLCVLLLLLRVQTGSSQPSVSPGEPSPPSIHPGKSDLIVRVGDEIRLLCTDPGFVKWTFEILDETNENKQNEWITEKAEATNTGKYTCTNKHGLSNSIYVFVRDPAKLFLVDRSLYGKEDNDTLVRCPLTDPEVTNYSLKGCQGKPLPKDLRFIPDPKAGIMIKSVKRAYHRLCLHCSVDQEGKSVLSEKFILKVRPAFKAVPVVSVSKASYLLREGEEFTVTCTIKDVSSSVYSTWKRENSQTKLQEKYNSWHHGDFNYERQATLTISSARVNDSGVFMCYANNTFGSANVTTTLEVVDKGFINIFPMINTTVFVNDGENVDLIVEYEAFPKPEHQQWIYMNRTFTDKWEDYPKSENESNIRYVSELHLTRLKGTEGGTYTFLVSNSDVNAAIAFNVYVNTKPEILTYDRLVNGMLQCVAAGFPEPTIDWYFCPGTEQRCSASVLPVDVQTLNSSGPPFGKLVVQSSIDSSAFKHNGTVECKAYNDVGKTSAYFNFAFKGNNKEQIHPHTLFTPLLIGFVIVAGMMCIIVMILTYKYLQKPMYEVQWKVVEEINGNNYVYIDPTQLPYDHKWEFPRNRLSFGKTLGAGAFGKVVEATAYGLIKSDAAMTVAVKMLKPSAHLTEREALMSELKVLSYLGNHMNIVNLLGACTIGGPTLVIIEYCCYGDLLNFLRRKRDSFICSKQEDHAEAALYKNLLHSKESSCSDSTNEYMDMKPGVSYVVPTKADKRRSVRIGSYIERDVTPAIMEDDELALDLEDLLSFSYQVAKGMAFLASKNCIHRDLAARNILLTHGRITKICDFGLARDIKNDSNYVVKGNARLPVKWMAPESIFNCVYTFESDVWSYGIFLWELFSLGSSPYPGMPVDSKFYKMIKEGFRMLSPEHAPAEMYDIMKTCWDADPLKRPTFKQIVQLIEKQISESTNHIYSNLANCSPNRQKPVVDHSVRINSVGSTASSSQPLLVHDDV
For test [5] the test system is unchanged. Conditions: at 1 µM.
Test [6] concerns Mast/stem cell growth factor receptor Kit (Homo sapiens), P10721 [V560G]. Conditions: at 0.1 µM.
Mast/stem cell growth factor receptor Kit (Homo sapiens), P10721 [V560G], sequence (P10721 whole entry V560G): as the sequence (P10721 whole entry T670I) above, with V560G, I670T counted along it
Test [7] has the same test system. Conditions: at 1 µM.
Test [8] addresses Tyrosine-protein kinase Lck (Homo sapiens) (UniProt P06239). Particulars: at 0.1 µM.
For test [9] the target is unchanged. Conditions: at 1 µM.
The target in test [10] is Leukocyte tyrosine kinase receptor (Homo sapiens) (UniProt P29376). Particulars: at 0.1 µM.
Leukocyte tyrosine kinase receptor (Homo sapiens), sequence (P29376 whole entry): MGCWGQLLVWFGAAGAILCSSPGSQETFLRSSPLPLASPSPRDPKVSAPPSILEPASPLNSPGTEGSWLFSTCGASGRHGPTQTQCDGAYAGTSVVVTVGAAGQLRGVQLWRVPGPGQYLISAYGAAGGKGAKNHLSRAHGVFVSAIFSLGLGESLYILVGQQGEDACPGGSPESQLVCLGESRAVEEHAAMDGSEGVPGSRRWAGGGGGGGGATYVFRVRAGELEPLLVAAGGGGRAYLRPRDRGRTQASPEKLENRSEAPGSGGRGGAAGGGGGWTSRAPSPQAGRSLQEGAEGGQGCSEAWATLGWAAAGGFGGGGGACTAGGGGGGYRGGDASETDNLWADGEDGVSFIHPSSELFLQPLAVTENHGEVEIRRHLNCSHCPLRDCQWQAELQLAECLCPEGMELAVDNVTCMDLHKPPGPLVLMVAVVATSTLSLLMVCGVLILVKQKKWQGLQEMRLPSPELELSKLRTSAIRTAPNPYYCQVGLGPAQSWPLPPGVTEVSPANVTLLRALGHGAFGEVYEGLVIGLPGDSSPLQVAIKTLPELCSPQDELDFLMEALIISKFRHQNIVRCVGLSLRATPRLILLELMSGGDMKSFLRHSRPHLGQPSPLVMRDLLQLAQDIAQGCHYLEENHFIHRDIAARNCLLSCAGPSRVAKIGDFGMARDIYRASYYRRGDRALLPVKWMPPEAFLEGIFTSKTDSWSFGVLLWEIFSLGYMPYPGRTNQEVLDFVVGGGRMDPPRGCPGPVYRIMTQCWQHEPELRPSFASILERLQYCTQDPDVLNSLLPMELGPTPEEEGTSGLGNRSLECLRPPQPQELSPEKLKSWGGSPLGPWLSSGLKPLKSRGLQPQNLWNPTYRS
Test [11] has the same target. Conditions: at 1 µM.
For test [12], the target named is Tyrosine-protein kinase Lyn (Homo sapiens) (UniProt P07948). Conditions: at 0.1 µM.
Tyrosine-protein kinase Lyn (Homo sapiens), sequence (P07948 2-512 limits assumed): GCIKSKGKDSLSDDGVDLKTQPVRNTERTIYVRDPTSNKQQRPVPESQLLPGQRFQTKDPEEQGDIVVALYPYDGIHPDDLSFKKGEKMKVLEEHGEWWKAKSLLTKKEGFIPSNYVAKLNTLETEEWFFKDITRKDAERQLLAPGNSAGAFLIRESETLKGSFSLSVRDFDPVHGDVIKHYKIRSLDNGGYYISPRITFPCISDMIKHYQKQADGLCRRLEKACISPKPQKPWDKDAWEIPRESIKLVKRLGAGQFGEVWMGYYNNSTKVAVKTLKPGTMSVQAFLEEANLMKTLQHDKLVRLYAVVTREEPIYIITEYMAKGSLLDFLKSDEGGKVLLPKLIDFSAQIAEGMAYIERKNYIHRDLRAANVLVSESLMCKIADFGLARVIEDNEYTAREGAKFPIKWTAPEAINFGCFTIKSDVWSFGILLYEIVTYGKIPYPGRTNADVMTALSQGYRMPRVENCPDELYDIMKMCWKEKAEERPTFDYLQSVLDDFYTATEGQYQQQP
The target is the same in test [13]. Conditions: at 1 µM.
Test [14] has the same target. Particulars: at 0.1 µM. The source holds these as a separate data set.
Test [15] has the same target. Particulars: at 1 µM. This is another data set of the same source.
Test [16] has as its target T1, Tyrosine-protein kinase Mer (Homo sapiens) (UniProt Q12866).
T1 sequence (whole entry): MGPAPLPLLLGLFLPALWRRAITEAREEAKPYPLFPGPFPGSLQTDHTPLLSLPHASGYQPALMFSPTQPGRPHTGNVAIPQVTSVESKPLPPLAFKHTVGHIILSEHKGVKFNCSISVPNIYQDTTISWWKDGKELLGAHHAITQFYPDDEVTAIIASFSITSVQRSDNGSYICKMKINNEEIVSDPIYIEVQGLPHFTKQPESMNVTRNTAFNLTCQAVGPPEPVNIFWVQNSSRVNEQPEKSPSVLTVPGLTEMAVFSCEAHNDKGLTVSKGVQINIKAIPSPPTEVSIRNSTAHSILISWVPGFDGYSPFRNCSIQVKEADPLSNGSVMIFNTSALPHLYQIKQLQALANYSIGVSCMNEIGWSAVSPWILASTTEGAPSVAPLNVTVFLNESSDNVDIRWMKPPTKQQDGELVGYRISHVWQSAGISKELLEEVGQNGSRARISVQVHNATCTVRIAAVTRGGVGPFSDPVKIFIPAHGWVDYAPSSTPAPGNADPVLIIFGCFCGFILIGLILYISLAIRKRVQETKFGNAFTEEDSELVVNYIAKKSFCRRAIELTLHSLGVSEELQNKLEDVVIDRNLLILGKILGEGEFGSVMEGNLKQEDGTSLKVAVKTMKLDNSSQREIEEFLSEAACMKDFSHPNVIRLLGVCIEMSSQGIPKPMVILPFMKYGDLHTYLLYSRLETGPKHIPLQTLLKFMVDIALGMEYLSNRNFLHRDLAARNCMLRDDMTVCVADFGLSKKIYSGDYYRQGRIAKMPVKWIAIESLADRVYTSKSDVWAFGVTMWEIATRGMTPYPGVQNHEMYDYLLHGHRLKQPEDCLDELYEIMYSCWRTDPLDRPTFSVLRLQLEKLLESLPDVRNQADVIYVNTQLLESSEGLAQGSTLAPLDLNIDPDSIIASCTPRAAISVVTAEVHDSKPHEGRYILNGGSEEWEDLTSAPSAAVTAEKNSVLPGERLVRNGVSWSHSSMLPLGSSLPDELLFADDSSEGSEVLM
Conditions: at 0.1 µM.

The target of test [17] is T1, Tyrosine-protein kinase Mer (Homo sapiens). Conditions: at 1 µM.
For test [18], the target named is Hepatocyte growth factor receptor (Homo sapiens) (UniProt P08581). Conditions: at 0.1 µM.
Hepatocyte growth factor receptor (Homo sapiens), sequence (P08581 whole entry): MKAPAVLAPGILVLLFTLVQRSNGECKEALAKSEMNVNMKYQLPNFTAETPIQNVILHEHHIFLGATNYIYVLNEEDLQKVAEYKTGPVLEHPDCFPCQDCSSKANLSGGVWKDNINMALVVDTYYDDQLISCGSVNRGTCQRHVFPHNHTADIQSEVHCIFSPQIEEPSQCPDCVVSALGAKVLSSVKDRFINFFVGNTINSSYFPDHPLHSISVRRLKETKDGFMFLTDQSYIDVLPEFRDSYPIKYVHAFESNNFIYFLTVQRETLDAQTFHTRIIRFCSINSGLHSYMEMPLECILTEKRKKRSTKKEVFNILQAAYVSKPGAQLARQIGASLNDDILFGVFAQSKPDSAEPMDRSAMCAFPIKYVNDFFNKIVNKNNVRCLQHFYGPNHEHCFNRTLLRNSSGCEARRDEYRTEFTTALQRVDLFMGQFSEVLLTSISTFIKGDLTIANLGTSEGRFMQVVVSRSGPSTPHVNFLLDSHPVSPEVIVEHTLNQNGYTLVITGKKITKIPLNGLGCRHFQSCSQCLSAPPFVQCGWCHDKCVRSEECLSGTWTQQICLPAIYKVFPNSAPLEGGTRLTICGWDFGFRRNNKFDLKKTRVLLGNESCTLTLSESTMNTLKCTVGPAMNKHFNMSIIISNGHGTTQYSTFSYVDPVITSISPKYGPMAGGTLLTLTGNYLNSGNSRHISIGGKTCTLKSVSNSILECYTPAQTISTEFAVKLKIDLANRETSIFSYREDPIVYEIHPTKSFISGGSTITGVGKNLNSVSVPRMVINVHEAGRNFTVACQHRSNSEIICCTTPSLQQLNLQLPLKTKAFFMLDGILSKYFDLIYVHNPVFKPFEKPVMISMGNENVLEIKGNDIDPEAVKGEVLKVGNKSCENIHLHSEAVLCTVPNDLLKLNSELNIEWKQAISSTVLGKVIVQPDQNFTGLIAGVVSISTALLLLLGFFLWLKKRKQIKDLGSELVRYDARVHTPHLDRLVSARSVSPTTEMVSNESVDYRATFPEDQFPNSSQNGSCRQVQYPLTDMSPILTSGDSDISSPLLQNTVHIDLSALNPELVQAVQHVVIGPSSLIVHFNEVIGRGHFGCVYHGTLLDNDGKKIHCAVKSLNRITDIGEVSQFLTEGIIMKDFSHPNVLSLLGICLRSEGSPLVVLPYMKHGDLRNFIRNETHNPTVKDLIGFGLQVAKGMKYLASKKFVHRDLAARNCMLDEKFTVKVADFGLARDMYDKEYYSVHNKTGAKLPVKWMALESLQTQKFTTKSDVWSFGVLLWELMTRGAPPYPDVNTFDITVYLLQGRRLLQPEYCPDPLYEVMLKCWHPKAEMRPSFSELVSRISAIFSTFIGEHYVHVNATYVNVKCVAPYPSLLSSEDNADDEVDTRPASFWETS
The target is the same in test [19]. Conditions: at 1 µM.
Test [20] deals with T2, Muscle, skeletal receptor tyrosine-protein kinase (Homo sapiens) (UniProt O15146).
T2 sequence (whole entry): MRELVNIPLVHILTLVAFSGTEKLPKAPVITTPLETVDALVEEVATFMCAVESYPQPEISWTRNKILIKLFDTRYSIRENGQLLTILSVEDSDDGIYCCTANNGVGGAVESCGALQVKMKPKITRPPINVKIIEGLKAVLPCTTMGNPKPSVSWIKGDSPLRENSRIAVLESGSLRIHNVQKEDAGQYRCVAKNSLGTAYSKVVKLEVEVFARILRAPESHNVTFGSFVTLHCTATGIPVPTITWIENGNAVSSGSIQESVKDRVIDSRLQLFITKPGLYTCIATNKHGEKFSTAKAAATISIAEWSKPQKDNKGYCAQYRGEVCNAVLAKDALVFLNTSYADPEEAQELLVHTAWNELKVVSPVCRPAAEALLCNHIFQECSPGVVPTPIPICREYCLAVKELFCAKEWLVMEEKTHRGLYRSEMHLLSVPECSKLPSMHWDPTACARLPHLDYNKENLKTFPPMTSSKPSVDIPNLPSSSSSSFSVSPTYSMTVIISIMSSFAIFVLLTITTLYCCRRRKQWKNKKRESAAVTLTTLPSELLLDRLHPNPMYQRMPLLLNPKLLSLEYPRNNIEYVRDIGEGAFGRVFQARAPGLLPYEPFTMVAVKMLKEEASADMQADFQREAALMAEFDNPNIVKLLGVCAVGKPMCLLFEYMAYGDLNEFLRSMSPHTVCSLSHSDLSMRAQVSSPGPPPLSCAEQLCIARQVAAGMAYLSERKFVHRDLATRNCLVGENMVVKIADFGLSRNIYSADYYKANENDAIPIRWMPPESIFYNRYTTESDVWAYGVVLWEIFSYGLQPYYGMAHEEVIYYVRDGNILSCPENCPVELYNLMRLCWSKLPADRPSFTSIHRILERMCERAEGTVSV
Conditions: at 0.1 µM.

Mast/stem cell growth factor receptor Kit (Homo sapiens), P10721 [D816V], sequence (P10721 whole entry D816V): as the sequence (P10721 whole entry T670I) above, with I670T, D816V counted along it
Mast/stem cell growth factor receptor Kit (Homo sapiens), sequence (P10721 whole entry): as the sequence (P10721 whole entry T670I) above, with I670T counted along it
Tyrosine-protein kinase Lck (Homo sapiens), sequence (P06239 2-509 limits assumed): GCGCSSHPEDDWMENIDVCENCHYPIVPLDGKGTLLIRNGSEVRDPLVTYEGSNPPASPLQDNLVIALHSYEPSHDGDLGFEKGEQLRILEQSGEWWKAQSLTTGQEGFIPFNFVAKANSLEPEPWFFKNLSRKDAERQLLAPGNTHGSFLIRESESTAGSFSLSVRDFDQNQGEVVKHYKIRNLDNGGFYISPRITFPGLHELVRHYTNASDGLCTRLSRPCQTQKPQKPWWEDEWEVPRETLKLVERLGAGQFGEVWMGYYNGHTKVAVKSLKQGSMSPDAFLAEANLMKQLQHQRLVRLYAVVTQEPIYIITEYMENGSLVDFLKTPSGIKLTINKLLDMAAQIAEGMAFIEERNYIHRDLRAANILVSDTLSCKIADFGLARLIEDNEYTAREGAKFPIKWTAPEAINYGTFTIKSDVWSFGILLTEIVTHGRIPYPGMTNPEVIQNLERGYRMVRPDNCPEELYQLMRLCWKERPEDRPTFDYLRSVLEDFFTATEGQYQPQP

What is called inhibition is the change of the read-out against control, counted positive when it falls. With `COc1cc(C)c(N(C)C(=O)CN(C)C)cc1Nc1nc(Nc2cccc(F)c2C(N)=O)c2cc[nH]c2n1`, the inhibition is -0.73% in [1]; -0.92% in [2]; 0.99% in test [3]; -0.51% in [4]; -1.63% in [5]; -1.08% in test [6]. The inhibition in test [7] is -3.38%; in test [8] it was -3.07%; in test [9] it was -1.56%; in [10], 11.7%; in [11] it was 57.5%; in test [12], 0.96%. Also, the inhibition is 2.25% in test [13]; -0.16% in test [14]; 0.99% in test [15]; 1.74% in test [16]; 1.94% in test [17]; -0.92% in [18]. Also, the results for the inhibition in test [19] and in test [20] were 1.68% and 1.6%, respectively.

On to `COc1ccc2ncn(-c3cc(O[C@H](C)c4ccccc4Cl)c(C(N)=O)s3)c2c1`, for which the inhibition was 23.1% in test [1]; 2.74% in [2]; 7.75% in test [3]; 2.4% in test [4]; 7.3% in test [5]; -1.68% in test [6]. Besides, the inhibition in test [7] was 0.26%; in test [8] it was -2.03%; in test [9], -1.76%; in [10] it was 2.73%; in test [11], 2.89%; in test [12] it was 3.82%. The inhibition in test [13] is 5.65%; in test [14], 2.15%; in test [15], 2.91%; in [16], 2.41%; in [17], 4.42%; in [18], 4.37%. The inhibition was 4.23% in test [19] and 2.62% in test [20].

On to `NS(=O)(=O)c1ccc(N/N=C2\C(=O)Nc3ccc(C(=O)NCCCn4ccnc4)cc32)cc1`, for which the inhibition was 9.5% in test [1]; 6.28% in test [2]; 9.36% in test [3]; 3.5% in test [4]; 5.57% in test [5]; -1.18% in [6]. The inhibition stood at 1.2% in [7]; 1.53% in [8]; 7.02% in test [9]; 5.17% in test [10]; 7.11% in test [11]; 6.54% in test [12]. Further, the inhibition came out at 16.1% in [13]; 4.32% in test [14]; 12.4% in [15]; 1.34% in test [16]; 6.35% in test [17]; 2.76% in test [18]. Also, the values for the inhibition in test [19] and in test [20] were 12% and 4.66%, respectively.

In the case of `O=C(Nc1n[nH]c2cc(-c3cc(F)ccc3F)ccc12)C1CC1`, the inhibition was 7.05% in test [1]; 1.5% in test [2]; 3.88% in test [3]; 2.63% in test [4]; 3.43% in test [5]; 1.22% in test [6]. For the same molecule, the inhibition came out at 1.15% in [7]; 1.37% in [8]; 6.57% in test [9]; 6.64% in test [10]; 2.7% in test [11]; 5.22% in test [12]. The inhibition is 5.51% in test [13]; 3.27% in test [14]; 2.53% in [15]; 0.82% in test [16]; 2.71% in test [17]; 6.12% in [18]. In addition, the results for the inhibition in [19] and in test [20] were 4.36% and 3.35%, respectively.

In the case of `NC(=O)c1cc(-c2ccc(F)cc2)cc(-c2ccncc2)c1N`, the inhibition in [1] was 46.7%; in test [2] it was 2.24%; in [3], 4.8%; in test [4] it was 4.07%; in [5], 8.15%; in test [6] it was -2.86%. In addition, the inhibition in test [7] turned out to be 1.74%; in [8], 2.03%; in test [9], 7.42%; in test [10], 3.88%; in [11], 2.67%; in test [12], 7.55%. Also, the inhibition came out at 9% in [13]; 5% in [14]; 5.99% in test [15]; 1.16% in test [16]; 0.38% in test [17]; 3.9% in test [18]. The inhibition in test [19] is 8.57%; in test [20] it was 3.05%.
